Reference: the supplement of paper PMC9694430
Counter-ions that a name gives are not always drawn.

Columns and labels:
Experiment in all cases: thermal shift delta Tm vs DMSO control; higher = stronger stabilization (binding)
Details in all cases: 12.5 µM; protein concentration 2 µM
LOC_OS02G45750-cb003 = system: LOC_OS02G45750-cb003
Outline: (§1)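 Thermal shift values come from differential scanning fluorimetry on purified rice kinase domains made in E. coli, with melting temperatures obtained from Boltzmann fits. Samples of 19.5 μl held 2 μM kinase, 100 mM potassium phosphate pH 7.5, 150 mM NaCl, 10% glycerol, 5 × SYPRO Orange and compound in DMSO, and were heated from 25°C to 95°C at 0.05°C/s. Each shift is a triplicate mean relative to the DMSO-only protein sample.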

LOC_OS02G54510-cb004 = system: LOC_OS02G54510-cb004
Outline: as §1

LOC_OS03G04050-cb001 = system: LOC_OS03G04050-cb001
Outline: as §1

LOC_OS03G12390-cb001 = system: LOC_OS03G12390-cb001
Outline: as §1

LOC_OS03G27990-cb004 = system: LOC_OS03G27990-cb004
Outline: as §1

LOC_OS03G50450-cb001 = system: LOC_OS03G50450-cb001
Outline: as §1

LOC_OS03G50810-cb003 = system: LOC_OS03G50810-cb003
Outline: as §1

LOC_OS04G35114-cb001 = system: LOC_OS04G35114-cb001
Outline: as §1

LOC_OS04G38480-cb003 = system: T1, LOC_OS04G38480-cb003
T1 sequence (whole entry): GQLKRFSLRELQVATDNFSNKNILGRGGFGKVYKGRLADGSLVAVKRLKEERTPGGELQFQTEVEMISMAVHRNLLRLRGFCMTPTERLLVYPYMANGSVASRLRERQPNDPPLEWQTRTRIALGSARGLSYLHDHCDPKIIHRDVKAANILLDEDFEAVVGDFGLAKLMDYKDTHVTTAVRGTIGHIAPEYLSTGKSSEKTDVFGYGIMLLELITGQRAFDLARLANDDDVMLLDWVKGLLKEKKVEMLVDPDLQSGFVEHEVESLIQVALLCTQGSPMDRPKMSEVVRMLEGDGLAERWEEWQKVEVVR
Outline: as §1

LOC_OS04G41100-cb001 = system: T2, LOC_OS04G41100-cb001
T2 sequence (whole entry): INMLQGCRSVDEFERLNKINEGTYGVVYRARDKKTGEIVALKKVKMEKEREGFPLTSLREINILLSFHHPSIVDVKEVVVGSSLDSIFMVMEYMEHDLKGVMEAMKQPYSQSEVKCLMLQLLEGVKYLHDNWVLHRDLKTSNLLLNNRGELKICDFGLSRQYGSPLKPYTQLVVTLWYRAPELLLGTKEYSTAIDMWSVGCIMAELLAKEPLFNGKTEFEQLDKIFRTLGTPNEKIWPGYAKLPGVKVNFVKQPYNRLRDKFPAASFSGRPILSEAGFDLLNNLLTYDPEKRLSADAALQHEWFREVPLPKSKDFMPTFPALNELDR
Outline: as §1
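Note: purified Escherichia coli-expressed rice kinase domain construct.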

Row | Compound | thermal shift delta Tm (LOC_OS02G45750-cb003) [°C] | thermal shift delta Tm (LOC_OS02G54510-cb004) [°C] | thermal shift delta Tm (LOC_OS03G04050-cb001) [°C] | thermal shift delta Tm (LOC_OS03G12390-cb001) [°C] | thermal shift delta Tm (LOC_OS03G27990-cb004) [°C] | thermal shift delta Tm (LOC_OS03G50450-cb001) [°C] | thermal shift delta Tm (LOC_OS03G50810-cb003) [°C] | thermal shift delta Tm (LOC_OS04G35114-cb001) [°C] | thermal shift delta Tm (LOC_OS04G38480-cb003) [°C] | thermal shift delta Tm (LOC_OS04G41100-cb001) [°C]
1 | C=CC(=O)Nc1cccc(Sc2nc(Nc3ccc(N4CCN(C)CC4)cc3)ncc2Cl)c1 | 1.15 | 0.86 | 0.43 | 2.55 | 2.86 | 1.29 | 4.92 | 4.33 | 1.07 | 1.47
2 | O=C1NC(=O)C(c2cnc3ccccn23)=C1c1cn2c3c(cc(F)cc13)CN(C(=O)N1CCCCC1)CC2 | 0.77 | 0 | 0.57 | 4.58 | 0.13 | 0.64 | 0.95 | 1.35 | 1.47 | 1.44
3 | O=C(Nc1cccc(Cl)c1)Nc1ncc(CCNc2ncnc3ccsc23)s1 [SNS-314 Mesylate] | 0.93 | 0.38 | 1.02 | 1.77 | 0.36 | 0.82 | 0.75 | 1.73 | 2.48 | 1.12
4 | C=CC(=O)Nc1cccc(Oc2nc(Nc3ccc(N4CCN(C)CC4)cc3OC)ncc2Cl)c1 | 0.22 | 0.42 | 0.85 | 5.06 | 1.09 | 0.52 | 2.04 | 0.9 | -0.58 | 0.39
5 | Cc1ccc(CNc2ncnc3ccc(-c4ccc(CO)o4)cc23)o1 | 1.72 | 0.02 | 0.46 | 1.65 | 0.24 | 0.03 | -0.19 | 4.83 | 0.75 | 1.05
6 | CCCNC(=O)c1cn2ncnc(Nc3cc(C(=O)NC4CC4)ccc3C)c2c1C | 0.71 | 0.18 | 0.45 | -0.14 | 0.24 | 0.49 | 0.26 | 0.65 | 0.42 | 0.24
7 | COc1cc2ncnc(Nc3ccc(F)c(Cl)c3)c2cc1OCCCN1CCOCC1 [Gefitinib (ZD1839)] | 1.36 | 0.04 | 0.31 | 1.33 | 0.64 | 0.05 | 1.04 | 4.83 | 1.76 | 0.77
8 | NC(=O)c1ccc2nc(-c3ccc(Oc4ccc(Cl)cc4)cc3)[nH]c2c1 [Chk2 Inhibitor II (BML-277)] | -1.27 | -0.11 | 0.47 | 0.95 | 0.3 | 0.23 | 0.22 | 0.43 | 0.19 | -0.49
9 | CC(C)=CC[C@@H](O)C1=CC(=O)c2c(O)ccc(O)c2C1=O [Shikonin] | 0 | -0.56 | 0.62 | -4.26 | -2.32 | -1.22 | 0 | 3.21 | -2.82 | -0.35
10 | Nc1cc(C(F)(F)F)c(-c2cc(N3CCOCC3)nc(N3CCOCC3)n2)cn1 [Buparlisib (BKM120, NVP-BKM120)] | 0.32 | -0.07 | 0.3 | -0.03 | 0.23 | 0.11 | 0.38 | 0.31 | 0.85 | 0.22
11 | COc1cc2c(Nc3ccc(NC(=O)c4ccccc4)cc3)ncnc2cc1OCCCN1CCOCC1 | 2.66 | 0.37 | 0.55 | 0.43 | 0.34 | 0.3 | 1.85 | 2.46 | 0.65 | 0.59
12 | Cc1cc(Nc2ncnc3ccc(NC4=NC(C)(C)CO4)cc23)ccc1Oc1ccn2ncnc2c1 [Irbinitinib (ARRY-380, ONT-380)] | 0 | 0.14 | 0.65 | -3.39 | -0.73 | -0.45 | -0.83 | -1.83 | 0.82 | 0.49
13 | O=c1cc(N2CCOCC2)oc2c(-c3ccc4c(c3)OCCO4)csc12 | 0.67 | -0.08 | 0.24 | 0.53 | 0.46 | 0.44 | 0.8 | 1.85 | 1.22 | 0.17
14 | Cc1ccccc1CN1C2=NCCN2C(=O)C2=C1CCN(Cc1ccccc1)C2 [TIC10 Analogue] | -0.1 | 0.13 | 0.49 | -0.16 | 0.09 | 0.31 | 0.21 | 0.79 | 0.2 | 0.45
15 | Cc1ncc(CO)c(CO)c1O [Pyridoxine] | 0.81 | -0.02 | 0.53 | -0.09 | 0.25 | 0.62 | 0.03 | -0.36 | 0.12 | 0.24
16 | Cc1[nH]nc2ccc(-c3cncc(OC[C@@H](N)Cc4ccccc4)c3)cc12 | 2.29 | 0.14 | 0.35 | 3.08 | 0.34 | 0.59 | 1.41 | 1.06 | 0.62 | 1.9
17 | CSc1cccc(Nc2ncc3cc(-c4c(Cl)cccc4Cl)c(=O)n(C)c3n2)c1 | 1.81 | 1.36 | 0.46 | 0.1 | 0.26 | 0.49 | 0.58 | 2.51 | 1.67 | 0.59
18 | CNC(=O)c1ccc(C)c(-n2c(C)cc(OCc3ccc(F)cc3F)c(Br)c2=O)c1 | 0.5 | 0.06 | 0.28 | 0.6 | 0.15 | 0.27 | 0.59 | 0.14 | 0.62 | 0.73
19 | FC(F)c1nc2ccccc2n1-c1nc(N2CCOCC2)nc(N2CCOCC2)n1 | 0.78 | 0.23 | 0.44 | 0.51 | 0.31 | 0.75 | 0.35 | 0.03 | 1.98 | 0.9
20 | CN1CCN(c2ccc3nc(-c4c(N)c5c(F)cccc5[nH]c4=O)[nH]c3c2)CC1 [Dovitinib (TKI-258, CHIR-258)] | 13 | 0.96 | 0.58 | 2.88 | 4.19 | 2.43 | 4.84 | 7.2 | 1.57 | 0.95
